Shown are actives, neighbours in structure and some others; about 1.7% of the full set was active somewhere.
Giardia killer – kills Giardia lamblia. Giardia lamblia trophozoite viability. activity change, % at 7.66 µM, hits read low. actives 0.15% (n = 340,000); in the data active = activity change below about -80%; inconclusive = between about -30% and that limit;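 also: parasites exposed to compound for two days anaerobically before the ATP read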
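Media and compound were dispensed first, then trophozoites at 100 cells/well; plates sat 48 hrs at 37 deg C without oxygen before ATP luminescence reagent was added and read after 15-30 min at room temperature.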
USP1 inh – USP1/UAF1 (human) deubiquitinase inhibition; actives 0.23% (n = 390,000); O94782; recombinant USP1/UAF1, Ub-Rhodamine cleavage fluorescence; Potency, µM (series often up to 57.1 µM), hits mostly inhibitors; AID 743255; active = well fitted inhibition curve with a large enough effect; inconclusive = small, poorly fitted or top-dose-only effect; inactive = no such curve, though single readings can be large or run the other way; also: nearly all actives have a fitted effect of over 60% in size
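USP1/UAF1 complex at 1 nM was preincubated with compound for 15 min at room temperature, then Ub-Rho substrate (150nM final) was added. Fluorescence (480/540 nm) was read kinetically, 6 reads every 60 seconds.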
hERG WT inh – inhibitors of human wildtype KCNH2 potassium channel; activity change, % at 1.84 µM; AID 720551; U2OS, BacMam KCNH2, thallium flux FluxOr; active compounds read low; actives 0.37% (n = 340,000);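 active = maximum activity change below -70%; inconclusive = maximum activity change between -70% and -50%; inactive = maximum activity change above -50%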
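U2OS cells were transduced with wild-type KCNH2 virus (2.03 x 10^8 / mL) for 4 h at room temperature, then cultured overnight at 37 C. Thallium flux was read with FluxOr dye. Rate constants were normalized to DMSO controls.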
KCNH2 3.1 block – blocks the human KCNH2 3.1 channel isoform; actives 0.95% (n = 340,000); activity change, % (tested at about 1.8 µM); U2OS KCNH2 3.1, thallium flux FluxOr; active compounds read low;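 active = maximum activity change below -70%; inconclusive = maximum activity change from -70% to -50%; inactive = maximum activity change above -50%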;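 also: thallium influx rate constant from kinetic fluorescence after stimulation buffer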
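We transduce U2OS cells with the mutant 3.1 virus, culture them overnight, load FluxOr with Red40 quencher for 45 min, then add stimulation buffer and read kinetically for 2 min to derive a normalized rate constant.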
FBPA coupling cs – inhibits coupling enzyme system, counter-screen for aldolase hits. actives 0.67% (n = 290,000). coupling enzyme system counterscreen, AmpLite Red fluorescence. AID 2472. activity change, negative = inhibition, % at 58.2 µM, hits read low; in the data active = activity change below about -30%
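Coupling enzymes only (glyceraldehyde-3-phosphate) + compound, at 57.5 uM final, 10 min RT; add substrate/coupling/AmpLite Red mix, 20 min RT; fluorescence ex 525/em 598 nm. Actives flag coupling-system interference.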
Each line names hits and unclear results; the compound was inactive in the other large screens.

Cc1cc2nc(-c3ccc[nH]c3=O)[nH]c2cc1C	Giardia killer -94
N=c1c2c(-c3ccccc3)c(-c3ccccc3)n(Cc3ccco3)c2ncn1CCCn1ccnc1	KCNH2 3.1 block -71.4
CN1C[C@@H]2[C@@H]3C(=O)N(C)C(=O)[C@@H]3[C@](C)(C1=O)N2C(=O)c1ccc(F)cc1	none (no result: FBPA coupling cs)
O=C(c1cc(Sc2ccc(Cl)cc2)nc2ccccc12)N1CCN(c2ccccn2)CC1	KCNH2 3.1 block -78.5
Cc1ccc(C2=CC(C)(c3ccc(C)cc3)Nc3nc(C(F)(F)F)nn32)cc1 (configuration not stated)	none
O=S(=O)(c1ccccc1)N1CCCCC1CCc1ccccc1 (configuration not stated)	none (no result: FBPA coupling cs)
Cc1ccc(NC(=O)c2ccc(-n3cccn3)c([N+](=O)[O-])c2)cc1	none
COc1ccccc1C(=O)Nc1ccnn1C1CCN(CCCc2ccccc2)CC1	hERG WT inh -105, KCNH2 3.1 block -103
Cc1c(C(=O)c2ccc(F)cc2F)c2ccccn2c1CCC#N	FBPA coupling cs -40.0
COc1ccc(CCNC(=O)C23CN(Cc4ccccc4)CC2C(c2cccc([N+](=O)[O-])c2)=NO3)cc1 (configuration not stated)	none
CCOC(=O)CNC(=O)c1cc(-c2ccccn2)nc2c(C)c(Cl)ccc12	KCNH2 3.1 block -168
O=C(NNc1cc(N2CCOCC2)nc(N2CCOCC2)n1)c1ccc([N+](=O)[O-])cc1	USP1 inh 32µM, KCNH2 3.1 block inconclusive, FBPA coupling cs -54
N=c1c2c(-c3ccccc3)c(-c3ccccc3)n(Cc3ccco3)c2ncn1CCCN1CCOCC1	KCNH2 3.1 block -78.0
CC(C)Cn1cnc2c(c(-c3ccccc3)c(-c3ccccc3)n2Cc2ccco2)c1=N	hERG WT inh -73.7, KCNH2 3.1 block -100.7
O=C1Nc2ccccc2C1=Nc1cccc([N+](=O)[O-])c1	none
Cc1nnc(NC(=O)c2nc(SC(C)C)ncc2Cl)s1	none (no result: Giardia killer, hERG WT inh, KCNH2 3.1 block, FBPA coupling cs)
O=C(CSc1ccsc1[N+](=O)[O-])NC1CCCC1	Giardia killer -90
CC(=O)Nc1ccc(-n2cc3c(c2-c2ccc(C)cc2)c(=O)n(C)c(=O)n3C)cc1	none (no result: Giardia killer, hERG WT inh, KCNH2 3.1 block, FBPA coupling cs)
Cc1nc2ccccc2c(=O)n1/N=C/c1ccccc1O	none
CCCCCC(=O)Nc1ccc(N2CCN(CC)CC2)c(Cl)c1	KCNH2 3.1 block -102.1
COc1cc(SSc2cc(OC)cc([N+](=O)[O-])c2N)c(N)c([N+](=O)[O-])c1	FBPA coupling cs -30
Cc1ccc(C)c(S(=O)(=O)C(C#N)c2nc3ccccc3nc2N2CCCC2)c1 (configuration not stated)	FBPA coupling cs -36
CCc1ccc2nc(NC(=O)Cn3cnc4ccccc4c3=O)sc2c1	none
O=C1C=CC(=O)c2c(O)c(CO)c(CO)c(O)c21	USP1 inh 14.1µM (no result: FBPA coupling cs)
COc1ccc(-c2noc(CN(C)CCC3CCCCO3)n2)cc1 (configuration not stated)	none
